# Measurements reported in PubChem BioAssay (NCI).
# “And” between values parts separate entries of the source, which are not always exact repeats. Identical values can stand only once. This is part of a sample that, as a whole, favours compounds with a hit. Of some 83,000 tested, about 20% had one in any assay.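 Results are percent growth after 48 hours of single-concentration exposure. 100 means growth as in untreated cells, lower positive values show inhibition; negative values down to -100 show cell death.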 The source made the active and inactive calls. The calls were made as follows: active = growth percent below 10; inactive = the rest.
# Tests used:
# Test in all cases: NCI-60 one-dose screen, 48 h (100 = growth as untreated, 0 = no growth, -100 = all killed)
# [1] = test system: SR leukemia; settings: 10 µM unless noted
# [2] = test system: RPMI-8226 leukemia; settings: 10 µM unless noted
# [3] = test system: OVCAR-8 ovarian; settings: 10 µM unless noted
# [4] = test system: OVCAR-5 ovarian; settings: 10 µM unless noted
# [5] = test system: OVCAR-4 ovarian; settings: 10 µM unless noted
# [6] = test system: SK-OV-3 ovarian; settings: 10 µM unless noted
# [7] = test system: OVCAR-3 ovarian; settings: 10 µM unless noted
# [8] = test system: HS 578T breast; settings: 10 µM unless noted
# [9] = test system: NCI/ADR-RES ovarian; settings: 10 µM unless noted
# [10] = test system: T-47D breast; settings: 10 µM unless noted
# [11] = test system: BT-549 breast; settings: 10 µM unless noted
# [12] = test system: SW-620 colon; settings: 10 µM unless noted
# [13] = test system: MCF7 breast
# [14] = test system: HCC-2998 colon; settings: 10 µM unless noted
# [15] = test system: KM12 colon; settings: 10 µM unless noted
# [16] = test system: IGROV1 ovarian; settings: 10 µM unless noted
# [17] = test system: MDA-MB-435 melanoma; settings: 10 µM unless noted
# [18] = test system: HCT-116 colon; settings: 10 µM unless noted
Compound,growth [1],growth [2],growth [3],growth [4],growth [5],growth [6],growth [7],growth [8],growth [9],growth [10],growth [11],growth [12],growth ([13]; 10 µM unless noted),growth [14],growth [15],growth [16],growth [17],growth [18],growth ([13]; 10 µM),growth ([13]; 100 µM)
Cc1cc2ccccc2cn1,109% (inactive),100% (inactive) and 114% (inactive),102% (inactive),107% (inactive),108% (inactive) and 90.4% (inactive),108% (inactive) and 103% (inactive),112% (inactive) and 111% (inactive),113% (inactive) and 144% (inactive),103% (inactive) and 118% (inactive),104% (inactive) and 107% (inactive),106% (inactive) and 105% (inactive),104% (inactive) and 116% (inactive),98.5% (inactive) and 101% (inactive),112% (inactive) and 118% (inactive),106% (inactive) and 108% (inactive),–,–,–,–,–
Nc1ncnc2c1ncn2C1OC(COP(=O)(O)O)C(O)C1O (configuration not stated),111% (inactive),106% (inactive),111% (inactive),108% (inactive),126% (inactive),114% (inactive),124% (inactive),–,109% (inactive),123% (inactive),113% (inactive),–,101% (inactive),104% (inactive),111% (inactive),–,–,–,–,–
Cc1cc(-c2ccc(N=Nc3ccc4c(S(=O)(=O)O)cc(S(=O)(=O)O)c(N)c4c3O)c(C)c2)ccc1N=Nc1ccc2c(S(=O)(=O)O)cc(S(=O)(=O)O)c(N)c2c1O,–,–,101% (inactive),90.2% (inactive),–,102% (inactive),95.5% (inactive),119% (inactive),103% (inactive),93.1% (inactive),86.1% (inactive),110% (inactive),103% (inactive),117% (inactive),94.7% (inactive),78.5% (inactive),98.5% (inactive),85.8% (inactive),–,–
CC(=O)NCC(=O)c1ccc([N+](=O)[O-])cc1,104% (inactive),104% (inactive),103% (inactive),103% (inactive),113% (inactive),108% (inactive),105% (inactive),106% (inactive),104% (inactive),86.3% (inactive),107% (inactive),99.5% (inactive),96.5% (inactive),109% (inactive),103% (inactive),–,–,–,–,–
O=C(/C=C/c1ccccc1)c1ccccc1,–,32% (inactive),103% (inactive),98.4% (inactive),95.3% (inactive),91.7% (inactive),98.7% (inactive),98.4% (inactive),118% (inactive),64.6% (inactive),126% (inactive),86.6% (inactive),-2.52% (active),120% (inactive),33.3% (inactive),–,76.6% (inactive),–,–,–
COc1ccc(N/C=C/C2=[N+](C)c3ccccc3C2(C)C)c(OC)c1,101% (inactive),81.6% (inactive),93.6% (inactive),106% (inactive),91.7% (inactive),90.7% (inactive),93.6% (inactive),99.9% (inactive),92.8% (inactive),89.5% (inactive),89.3% (inactive),92.7% (inactive),87.7% (inactive),98.4% (inactive),103% (inactive),–,–,–,–,–
CN(C)CC1CCCCCC(CN(C)C)C1=O (configuration not stated),5.93% (active),13.1% (inactive),80.3% (inactive),146% (inactive),79% (inactive),107% (inactive),-12.7% (active),85.8% (inactive),88.3% (inactive),22.2% (inactive),95% (inactive),-64.3% (active),24.7% (inactive),117% (inactive),102% (inactive),–,–,–,–,–
COc1ccc2cc1Oc1ccc(cc1)C[C@H]1c3cc(c(OC)cc3CCN1C)Oc1c(OC)c(OC)cc3c1[C@H](C2)N(C)CC3,-7.9% (active),-31.2% (active),–,72.3% (inactive),–,110% (inactive),70.4% (inactive),46% (inactive),56.8% (inactive),93.1% (inactive),28.5% (inactive),40.1% (inactive),–,0.135% (active),15.6% (inactive),–,24.7% (inactive),–,52.7% (inactive),98.3% (inactive) and 67.5% (inactive)
COc1cc(C(O)C2C(=O)OCC2C2(c3ccc4c(c3)OCO4)SCCCS2)cc(OC)c1OC (configuration not stated),–,98.9% (inactive),102% (inactive),97.2% (inactive),103% (inactive),105% (inactive),105% (inactive),101% (inactive),89.4% (inactive),107% (inactive),102% (inactive),102% (inactive),97.6% (inactive),98.5% (inactive),96.2% (inactive),94.5% (inactive),–,91.7% (inactive),–,–
Brc1ccc(SSc2ccc(Br)cc2)cc1,57.8% (inactive),35.6% (inactive),83.9% (inactive),90.8% (inactive),91.2% (inactive),110% (inactive),85.4% (inactive),96.9% (inactive),66.2% (inactive),–,29.4% (inactive),84.2% (inactive),59.7% (inactive),93.5% (inactive),57.4% (inactive),–,82.6% (inactive),56.6% (inactive),–,–
NC(=O)NCCCC(N)C(=O)O (configuration not stated),84% (inactive),96.5% (inactive),98% (inactive),113% (inactive),112% (inactive),100% (inactive),106% (inactive),106% (inactive),102% (inactive),88.4% (inactive),95.7% (inactive),107% (inactive),101% (inactive),110% (inactive),101% (inactive),–,–,–,–,–
N#CC(C#N)N=Nc1cc(Cl)ccc1Cl,106% (inactive),95.2% (inactive),90% (inactive),97.4% (inactive),98.9% (inactive),99.2% (inactive),106% (inactive),116% (inactive),112% (inactive),96.7% (inactive),101% (inactive),104% (inactive),93.7% (inactive),104% (inactive),103% (inactive),–,–,97.2% (inactive),–,–
Cc1cc(-c2cc(C)c(O)c(C)c2)cc(C)c1O,–,79.4% (inactive),95% (inactive),95.6% (inactive),–,–,97.2% (inactive),85.1% (inactive),76% (inactive),93.7% (inactive),65.7% (inactive),77.4% (inactive),91.6% (inactive),92.3% (inactive),72.6% (inactive),–,–,83.7% (inactive),–,–
CCc1cc(C)cc(O)c1,102% (inactive),106% (inactive),105% (inactive),106% (inactive),112% (inactive),102% (inactive),126% (inactive),110% (inactive),111% (inactive),102% (inactive),–,107% (inactive),98.3% (inactive),104% (inactive),114% (inactive),–,–,98.2% (inactive),–,–
Cn1cnc([N+](=O)[O-])c1Sc1ncn[nH]1,126% (inactive),–,73.8% (inactive),116% (inactive),95.5% (inactive),115% (inactive),119% (inactive),119% (inactive),119% (inactive),94.2% (inactive),101% (inactive),106% (inactive),102% (inactive),–,107% (inactive),105% (inactive),–,–,–,–
COc1ccc(Nc2ccc3ccccc3c2)cc1,–,66.5% (inactive),–,97.4% (inactive),79.5% (inactive),72.6% (inactive),78.7% (inactive),96.5% (inactive),65.7% (inactive),65.6% (inactive),94.7% (inactive),72.1% (inactive),58.1% (inactive),–,46.7% (inactive),–,22.1% (inactive),–,–,–
O=C1c2c(O)ccc(O)c2C(=O)c2c(NCCNCCO)ccc(NCCNCCO)c21,-12.7% (active),-21.8% (active) and -30.9% (active),-41.6% (active),-15.1% (active) and -78.6% (active),-39.7% (active),-23.4% (active) and -35.4% (active),-50.5% (active) and -31.7% (active),-22.8% (active),39.1% (inactive) and -9.1% (active),-24% (active) and -46.9% (active),-46.2% (active) and -85.9% (active),-30.8% (active) and -81.8% (active),-42% (active),-88.5% (active),-11.4% (active) and -25.6% (active),–,–,–,–,–
O=[N+]([O-])c1cccc(SSc2cccc([N+](=O)[O-])c2)c1,81% (inactive),–,100% (inactive),104% (inactive),105% (inactive),97.8% (inactive),127% (inactive),121% (inactive),116% (inactive),76.9% (inactive),101% (inactive),109% (inactive),93.7% (inactive),108% (inactive),107% (inactive),–,–,94% (inactive),–,–
OCCN1CCCCCCC1,109% (inactive),108% (inactive),101% (inactive),109% (inactive),–,103% (inactive),111% (inactive),90.8% (inactive),102% (inactive),95.6% (inactive),98.2% (inactive),108% (inactive),99% (inactive),100% (inactive),110% (inactive),104% (inactive),98.4% (inactive),–,–,–
O=C1OC(c2ccccc2)=N/C1=C\c1ccccc1,108% (inactive),102% (inactive),100% (inactive),105% (inactive),113% (inactive),97.2% (inactive),111% (inactive),97.4% (inactive),99.7% (inactive),96.4% (inactive),96.3% (inactive),101% (inactive),98.4% (inactive),96.6% (inactive),108% (inactive),–,–,–,–,–
